High-throughput results deposited in PubChem by National Center for Advancing Translational Sciences (NCATS).
KDM5B inhibitor – inhibitors of human KDM5B histone demethylase; Q9UGL1; KDM5B demethylase, FDH-coupled NADH fluorescence (FDH is formaldehyde dehydrogenase); Potency, µM (doses to about 57.7 µM), hits mostly inhibitors; 2.6% of 220,000 active; AID 1347165; active means well fitted inhibition curve with a large enough effect; further: 0% is about no effect; nearly all actives have a fitted effect of over 70% in size
Target sequence (Q9UGL1 whole entry, looked up): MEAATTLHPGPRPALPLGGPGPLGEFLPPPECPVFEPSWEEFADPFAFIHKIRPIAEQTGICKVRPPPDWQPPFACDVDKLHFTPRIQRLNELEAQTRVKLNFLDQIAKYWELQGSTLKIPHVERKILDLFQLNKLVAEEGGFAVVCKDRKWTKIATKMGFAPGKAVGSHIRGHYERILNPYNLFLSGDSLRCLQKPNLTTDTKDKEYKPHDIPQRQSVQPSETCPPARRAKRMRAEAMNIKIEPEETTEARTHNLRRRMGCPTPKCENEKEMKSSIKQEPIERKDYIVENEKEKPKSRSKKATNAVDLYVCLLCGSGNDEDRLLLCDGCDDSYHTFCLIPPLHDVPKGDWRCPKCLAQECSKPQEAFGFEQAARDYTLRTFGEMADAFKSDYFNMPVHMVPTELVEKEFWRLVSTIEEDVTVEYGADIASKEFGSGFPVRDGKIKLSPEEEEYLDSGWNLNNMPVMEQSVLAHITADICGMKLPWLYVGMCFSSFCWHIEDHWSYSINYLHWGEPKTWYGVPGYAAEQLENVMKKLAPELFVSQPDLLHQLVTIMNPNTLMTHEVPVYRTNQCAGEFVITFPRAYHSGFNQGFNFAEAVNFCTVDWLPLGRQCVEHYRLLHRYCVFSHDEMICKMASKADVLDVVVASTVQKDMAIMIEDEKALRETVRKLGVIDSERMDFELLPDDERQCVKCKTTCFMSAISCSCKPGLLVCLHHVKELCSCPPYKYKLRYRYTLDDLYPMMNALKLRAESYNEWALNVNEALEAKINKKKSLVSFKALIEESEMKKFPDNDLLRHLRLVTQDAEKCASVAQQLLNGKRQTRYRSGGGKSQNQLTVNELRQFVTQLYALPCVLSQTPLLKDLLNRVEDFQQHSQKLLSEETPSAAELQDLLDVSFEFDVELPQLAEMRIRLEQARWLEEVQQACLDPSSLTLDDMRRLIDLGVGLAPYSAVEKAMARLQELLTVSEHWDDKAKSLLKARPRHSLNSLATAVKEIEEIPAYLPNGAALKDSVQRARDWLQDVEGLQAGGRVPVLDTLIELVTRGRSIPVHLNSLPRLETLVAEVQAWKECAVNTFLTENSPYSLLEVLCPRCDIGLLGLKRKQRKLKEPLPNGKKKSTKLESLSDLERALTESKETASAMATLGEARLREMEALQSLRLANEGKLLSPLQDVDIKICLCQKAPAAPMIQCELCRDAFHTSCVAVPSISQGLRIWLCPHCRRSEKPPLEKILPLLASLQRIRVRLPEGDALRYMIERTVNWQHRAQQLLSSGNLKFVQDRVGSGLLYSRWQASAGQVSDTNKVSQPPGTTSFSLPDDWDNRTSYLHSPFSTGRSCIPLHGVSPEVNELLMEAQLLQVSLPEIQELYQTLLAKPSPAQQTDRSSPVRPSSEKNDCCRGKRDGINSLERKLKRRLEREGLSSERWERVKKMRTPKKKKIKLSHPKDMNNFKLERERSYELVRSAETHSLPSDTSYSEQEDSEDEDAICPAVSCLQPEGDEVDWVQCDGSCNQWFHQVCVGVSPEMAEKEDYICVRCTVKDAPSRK
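Coupled FDH/NAD⁺ fluorescence readout. KDM5BΔAP 200 nM final; compound titration, 10 min RT preincubation; substrate mix 12.5 µM H3K4me3, 25 µM 2-OG, 50 µM Fe(II), 100 µM ascorbate, 0.25 mM NAD⁺, 0.25 U/mL FDH; ΔRFU over 30 min.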
* marks the source's active call; other numbers are inactive results; i = inactive. Shown is part of a subset that was picked to be rich in hits. Potency means the concentration at half of the fitted maximal effect.

SMILES	KDM5B inhibitor
COCc1nc(C2CC(N)C2)cc(N2CCC3(CC2)CNC(=O)O3)n1 (centres undefined)	i
CCc1ccc(C(=O)COC(=O)C(NC(=O)c2ccccc2C)C(C)C)cc1 (centres undefined)	i
COc1ncccc1-c1nccc2c(=O)cc(-c3cccnc3)oc12	35µM*
O=C(CCC[C@@H]1[C@H]2CCCN3CCC[C@@H](CN1Cc1ccccc1)[C@@H]23)NCc1ccncc1	i
O=c1cc(N2CCOCC2)oc2c(-c3ccncc3)nccc12	35µM*
O=C(NCCNc1cccnc1)C1CCC(=O)N(Cc2ccc(Cl)cc2)C1 (centres undefined)	11µM*
CN(C)[C@@H]1CN(C(=O)CCc2ccccc2)CC[C@]1(O)c1ccccc1	i
CC1=C[C@@H](CN2CCN(c3cnccn3)CC2)[C@H](C(C)C)C[C@H]1Cc1nnc(-c2ccccc2)o1	28µM*
O=C(O)C(c1c[nH]c2cc(F)ccc12)N1CCN(C2=Nc3ccccc3Oc3ccccc32)CC1 (centres undefined)	i
CC1Cc2ccccc2N1C(=O)CCc1ncc(-c2c(F)cccc2F)o1 (centres undefined)	i
O=C(Nc1ccc(Cl)cc1Cl)c1cc(=O)[nH]c2ccc(S(=O)(=O)N3CCOCC3)cc12	i
COc1cc(OC)c(NC(C)c2nnc(-c3cccs3)o2)cc1Cl (centres undefined)	i
N#C/C(=C/c1c2ccccc2cc2ccccc12)c1nc2ccccc2[nH]1	i
COc1ccc(C(=O)N2CCCN(c3cc(-c4ccccc4)[nH]n3)CC2)c(C)c1	i
O=C(c1ccccc1C(F)(F)F)N1CCC2(C1)C(=O)Nc1ccccc12 (centres undefined)	i
C/C(=N\NC(=O)Nc1ccccc1)c1ccc(Br)cc1	i
COc1ccc(C2(C(=O)N3CCC(F)CC3)CCOCC2)cc1	i
CC(C)c1ccc(C(=O)N[C@H](C2CCNCC2)C2CC(O)C2)c(=O)n1C (some centres undefined)	25µM*
O=C(O)c1cccc(NC(=O)c2ccc(Cl)s2)c1	i
Clc1ccc(CN2CCC3(CC2)CC(Cc2ccccc2)=NO3)cc1	i
CC(C)NC(=O)c1nc(-c2ccc(F)cc2)c2ccccn12	35µM*
Cc1cccc(NCCC#N)c1C	i
COc1cccc(C(CNC(=O)CCc2nnc(-c3ccsc3)o2)N(C)C)c1 (centres undefined)	i
COc1cc(NC(=O)C2=C(C)OCCS2)c(Cl)cc1C(=O)NCc1cccnc1	i
COC(=O)c1cc(/C=C/C(=O)O)oc1C	i
SMILES	KDM5B inhibitor
Cc1ccc(NC(=O)c2sc(-n3nc(C)c(Cl)c3C)nc2C)c(C)c1	i
CCN(C(=O)CC12CC3CC(CC(O)(C3)C1)C2)c1ccccc1	i
Cc1noc2c(-c3ccc4c(ccn4C)c3)cc(-c3cccnc3)nc12	32µM*
O=C(c1cc(-c2ccccc2Cl)nc2ccccc12)N1CCOCC1	i
CC(C)c1ccccc1NC(=O)COC(=O)c1ccc2ccccc2n1	i
Cc1noc(C)c1-c1cc2cc(C(C)C)oc2c(N2CCN(C)CC2)n1	i
COc1ccc(-c2nc(-c3ccccc3)nc3c2CN(C(=O)C2CC2)CC3)cc1	i
COc1ccc(CCc2nc3nccc(-c4ccccc4)n3n2)cc1OC	i
COc1ccc(-c2nc(C)nc3c2CCN(Cc2ccnn2C)CC3)cc1	20µM*
CCOc1ccc(C(C)NC(=O)Cc2ccccc2C)cc1 (centres undefined)	i
O=C(C(Sc1nnc(-c2cccnc2)n1-c1ccccc1)c1ccccc1)N1CCCC1 (centres undefined)	i
Cc1nc(-c2ccc(S(=O)(=O)Nc3ccc(F)c(F)c3)cc2)co1	i
COCCn1cc(C(=O)NCCc2ccccc2OC)ccc1=O	i
O=C(c1cnccn1)N1CCC2(CC1)CC(N(Cc1ccccc1)C1CC1)CCO2 (centres undefined)	i
COc1ccc(C(=O)Nc2nc3c(s2)C[C@@H]2[C@](C)(CO)[C@H](O)CC[C@@]2(C)[C@@H]3CC(=O)NCCNC(C)=O)cc1	i
CSc1ccc(/C=N/Nc2ccc(S(N)(=O)=O)cc2[N+](=O)[O-])cc1	i
CCCOC(=O)c1ccccc1OC(=O)c1ccc(Cl)cc1Cl	i
O=C1NCCCN1C1CCN(Cc2cccc(OC(F)(F)F)c2)CC1	i
COc1cccc(C(=O)N2CCc3nc(C)nc(-c4ccc(O)cc4)c3C2)c1	i
CN(C)c1cccc(-c2nccc3c(=O)cc(-c4cn[nH]c4)oc23)c1	i
O=[S+]1([O-])NCC2(CCCN(Cc3ccc(C(F)(F)F)cc3)C2)Nc2ccccc21 (centres undefined)	i
Fc1ccc(-c2cc3c(cn2)CN(Cc2ccncc2)CCN3)cc1Cl	35µM*
Cc1ccccc1C(=O)N/N=C1\CC(=O)CC(C)(C)C1	i
COc1ccc(C(=O)N2CCC3(CC2)CC(=O)c2ccccc2O3)cc1	32µM*
O=S(=O)(c1cccc(F)c1)N1CCN(Cc2ncc(-c3ccc(F)cc3)o2)CC1	i
SMILES	KDM5B inhibitor
O=C(c1nnc(CNCc2cccc(F)c2)n1-c1cccnc1)N1CCC[C@@H]1C(c1ccccc1)c1ccccc1	i
CC(C)NC(=O)c1nc(-c2ccccc2)c2ccccn12	i
Cc1cc(=O)n2c3ccccc3n(CC(O)CNc3ccc(F)cc3)c2c1C#N (centres undefined)	i
O=C(O)CCCNC(=O)Cn1ccc2c(Br)cccc21	i
COc1ccc(Oc2c(C)oc3cc(OCC(=O)N(C)Cc4ccccc4)ccc3c2=O)cc1	i
Cc1nc(-c2ccccc2)sc1C(=O)Nc1ccccc1	i
COc1ccc(NC(=O)N2CCC(N3CC4CC(C3)[C@H]3CCCC(=O)N3C4)CC2)cc1OC (some centres undefined)	25µM*
O=C(O)c1cc2cn(C3CC3)cc2s1	25µM*
C#CCNC(=O)c1nc(C(C)(C)C)c2ccccn12	112µM*
CNC(=O)CCn1ncc2cc(OC3CCc4cccc(-c5cccc(CO)c5)c43)ccc21 (centres undefined)	i
CN1[C@@H](CCC(=O)N2CCN(c3ccccc3)CC2)CNC(=O)[C@@H]2[C@H]1CCN2Cc1ccc(F)cc1	i
Cc1noc(C)c1C(=O)N[C@@H]1CN(c2ncccn2)C[C@H]1CN(C)C	32µM*
CCc1nc2c(c(-c3ccc(O)cc3)n1)CCN(Cc1ccsc1)CC2	i
O=C1c2cnc(-c3ccc(F)cc3)nc2OCCN1Cc1ccc(F)cc1F	i
O=C(Nc1ccccc1)O[C@@H]1CO[C@H]2[C@@H]1OC[C@@H]2n1nnnc1SCc1ccco1	35µM*
Cc1cc(-c2cccc(COc3ccc4c(cnn4CC[S+](C)(=O)[O-])c3)c2)ccn1	i
CSCc1cccc(C(=O)N(CC2CCOC2)C2CC2)c1 (centres undefined)	i
c1ccc(-c2cc3c(cn2)NCCN(Cc2ccsc2)C3)cc1	35µM*
Oc1ccccc1CN1CCC[C@H]1c1nc(-c2ccc(N3CCOCC3)nc2)no1	35µM*
COCCNc1nc(-c2ccsc2)nc2ccccc12	i
O=C(CCC1CCCN(S(=O)(=O)c2cccc(F)c2)C1)N1CCc2ccccc2C1 (centres undefined)	i
CN(C)c1ccc(CN2CCC3(CC2)CC(=O)c2ccccc2O3)cc1	i
